Results taken from PubChem BioAssay (NCI).
The panel holds about 83,000 compounds, 20% with a hit somewhere; the sample as a whole holds those more often.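 Activity criterion: percent growth below 10, measured after cells in 96-well plates were exposed to a single compound concentration for 48 hours.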 Calls of active or inactive are those of the source.

What follows are molecules tested on NCI-H522 lung (assay: NCI-60 one-dose screen, 48 h (100 = growth as untreated, 0 = no growth, -100 = all killed)). Conditions: 10 µM unless noted.
Experimental: Growth inhibition of the NCI-H522 human Non-Small Cell Lung tumor cell line is measured as a screen for anti-cancer activity. Cells are grown in 96 well plates and exposed to the test compound for 48 hours. Compounds are tested at a single concentration, which is 10^-5 M for most compounds. The reported endpoint is percent growth (GI% or GIPRCNT), where numbers from 0 - 100% represent growth inhibition, and numbers from -100% - 0 represent cell death. For example, a value of 40 represents 60% growth inhibition. A value of 0 means no net growth occurred over the course of the experiment. A value of -40 indicates 40% of cells at the beginning of the experiment died by the end of the experiment. A value of -100 means all cells are dead at the end of the experiment.
NCI-60 Human Tumor Cell Lines Screen was performed using the standard one-dose NCI protocol, which is described in more detail at https://dtp.cancer.gov/discovery_development/nci-60/default.htm.
Compounds with GIPRCNT values below 10 were considered active. Activity score was based on GIPRCNT using the following formula: […]
Score is 0 for GIPRCNT values of 100 or above, 50 for GIPRCNT values of 0, and 100 for GIPRCNT values of -100.

Row | Compound | growth
1 | CC(C)=CCC[C@](C)(O)[C@H]1CC[C@]2(C)[C@@H]1CC[C@@H]1[C@@]3(C)C/C(=C/c4ccc(Br)cc4)C(=O)C(C)(C)[C@@H]3CC[C@]12C | 96.4% (inactive)
2 | Cc1cc(C=O)c(C)c2c1[nH]c1ccccc12 | 88.5% (inactive)
3 | CCCCN1CCCCn2c1nc1c2c(=O)n(C)c(=O)n1C | 90.1% (inactive)
4 | COc1ccc(/C=C/C(=O)NCCO)cc1 | 82% (inactive)
5 | O=c1[nH]ncc(Br)c1Br | -41.3% (active)
6 | C=C1C(=O)O[C@H]2[C@H]1CC/C(COC(=O)NCc1c[nH]c3ccccc13)=C\CC[C@@]1(C)O[C@@H]21 | -35.2% (active)
7 | Nc1nc2c3ccncc3cc(-c3cccc(Cl)c3)c2c2cnccc12 | 48.4% (inactive)
8 | Cn1cc(-c2csc(-c3cn(CCCN4CCCCC4)c4ccc(Br)cc34)n2)c2cccnc21 | 11.7% (inactive)
9 | Cc1ccc(Cc2cnc(NC(=O)/C=C/c3cccc(C)c3)s2)cc1 | 18.6% (inactive)
10 | [B-][N+](CC)(CC)c1ccccc1 | 96.5% (inactive)
11 | COc1ccc2nc(-c3cc(-c4cc(OC)c(OC)c(OC)c4)n[nH]3)[nH]c2c1 | -15.1% (active)
12 | CC1(C)c2ccccc2C(=O)C1(Br)Cc1ccccc1 (stereo not given) | 83.1% (inactive)
13 | O=C(O)c1cccc2c1-c1ccc(Cl)cc1C2 | 88.2% (inactive)
14 | COc1cccc(-c2nn(-c3ccccc3)cc2-c2ccnc(NCCCNS(=O)(=O)c3ccccc3)c2)c1 | 31.1% (inactive)
15 | COc1ccc(-c2nc3c(c(C)nn3-c3ccc(F)cc3)c(=O)[nH]2)cc1 | 81.3% (inactive)
16 | Cc1cc(Cl)nc(N(CCNc2ccnc3cc(Cl)ccc23)Cc2ccco2)n1 | 53.2% (inactive)
17 | C=C(C)[C@@H]1CC[C@]2(CN)CC[C@]3(C)[C@H](CC[C@@H]4[C@@](C)(CCCN)[C@H](C(=C)C)CC[C@]43C)[C@@H]12 | 94% (inactive)
18 | COC(=O)[C@]12CC[C@@H](C)[C@H](C)[C@@H]1C1=CC[C@@H]3[C@@](C)(CC#N)C4=C(C[C@@]3(C)[C@]1(C)CC2)OC[C@]4(C)C=O | -6.43% (active)
19 | CCCCC[C@H]1C/C=C2/C(=O)C=C[C@@H]2C/C=C\CCCC(=O)O[C@@H](CCCCC)C/C=C2/C(=O)C=C[C@@H]2C/C=C\CCCC(=O)O1 | -81.7% (active)
20 | O=C1/C(=C\c2ccco2)SC(=S)N1CCc1ccc(O)cc1 | 68.9% (inactive)

Row | Compound | growth
21 | Clc1cc(Cl)cc(Nc2ccc3c(OCCCN4CCOCC4)cccc3n2)c1 | 5.16% (active)
22 | C#CCN=C[C@]12CC[C@@H](C(=C)C)[C@@H]1[C@H]1CC[C@@H]3[C@@]4(C)CCC(=O)C(C)(C)[C@@H]4CC[C@@]3(C)[C@]1(C)CC2 | 51% (inactive)
23 | COc1ccc2c(c1)c(-c1nc(-c3cn(C)c4ncccc34)cs1)cn2CCCN1CCCCC1 | 87.7% (inactive)
24 | c1csc(-c2nc(-c3cc4ccccc4c(N4CCOCC4)n3)cs2)c1 | 93.8% (inactive)
25 | COc1cccc(-c2nn(-c3ccccc3)cc2-c2ccnc(NCCCNS(=O)(=O)c3ccc(C(F)(F)F)cc3)c2)c1 | 17.4% (inactive)
26 | Cc1ccc2oc(=O)cc(-c3sc(N4CCCCC4)nc3-c3ccccc3)c2c1 | 89% (inactive)
27 | CCCCC(=O)OC1CCCCC1C (stereo not given) | 83% (inactive)
28 | COc1ccc(C2NC(=O)Nc3ccccc32)c(OC)c1 (stereo not given) | 91.6% (inactive)
29 | Cn1c2c(c3ccc(Cl)cc31)-n1cccc1C2=O | 71.3% (inactive)
30 | CC[C@]12C=CCN3CC[C@@]4(c5cc([C@H]6CCC(=O)N6)c(OC)cc5N(C)[C@H]4[C@@](O)(C(=O)OC)[C@@H]1OC(C)=O)[C@@H]32 | 93% [2.5 µM] (inactive)
31 | Nc1nc2c(c(=O)[nH]1)C(c1ccc3c(c1)OCO3)C=C(C(=O)O)N2 (stereo not given) | 106% (inactive)
32 | COc1cc(-c2cc3ncccc3c3nc(OCCN(C)C)c4cccnc4c23)cc(OC)c1OC | 7.46% (active)
33 | Cn1cc(-c2csc(-c3cn(CCCN4CCCCC4)c4ccccc34)n2)c2cccnc21 | 95.2% (inactive)
34 | Nc1ccc(Br)cn1 | 95.4% (inactive)
35 | CN(C)c1ccc(C(=O)c2ccc(N(C)C)c(N)c2)cc1N | 49.2% (inactive)
36 | COc1ccc(/C=C(\C#N)c2cc3ccccc3n2S(C)(=O)=O)cc1 | 73.5% (inactive)
37 | Nc1c2c(nc3ccc(Cl)cc13)CC(c1ccc(O)cc1)CC2=O (stereo not given) | 43.6% (inactive)
38 | COC(=O)[C@]12CC[C@@H](C)[C@H](C)[C@@H]1C1=CC[C@@H]3[C@@]4(C)C[C@@H](O)OC[C@](C)(C=O)C4C(=O)C[C@@]3(C)[C@]1(C)CC2 (stereo not given in full) | -41.9% (active)
39 | O=C(O[C@@H]1Cc2c(O)cc(O)cc2O[C@@H]1c1cc(O)c(O)c(O)c1)c1cc(O)c2c(c1)OCO2 | 83.3% (inactive)
40 | COc1ccc(-c2n[nH]nc2-c2cc3ccccc3s2)cc1O | -5.47% (active)
